The nature of test [1]: qHTS assay to identify small molecule agonists of the vitamin D receptor (VDR) signaling pathway - cell viability counter screen (AID 743224). Note: nearly all actives have a fitted effect of over 50% in size. Note: potency is the fitted concentration of half-maximal effect. The essentials:
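VDR-bla cell line, quantitative HTS format; 16 h compound incubation (37C, 5% CO2); ATP-based CellTiter-Glo luminescence measured in the reporter assay wells.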

Test [2] is described as follows: qHTS assay to identify small molecule antagonists of the vitamin D receptor (VDR) signaling pathway - cell viability counter screen (AID 743225). Note: nearly all actives have a fitted effect of over 50% in size. In outline:
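VDR-bla HEK 293T cells, 4 h pre-incubation at 37C, then compound plus 1-alpha,25-dihydroxyvitamin D3 (3 nM final) for 16 h. After the beta-lactamase FRET read, CellTiter-Glo was added to the same wells; luminescence after 30 min at room temperature.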
(In qHTS, concentration-response curves come from the screen itself.)

Test [3] in a line: qHTS assay to identify small molecule agonists of the NFkB signaling pathway (AID 1159509; active = well fitted curve in the direction sought with a large enough effect in the signal ratio in the repeat runs, not every such curve was filed as active; the % refers to the signal ratio; note: series mostly up to about 61 µM). In outline:
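NFkB-bla ME-180 cells carry a beta-lactamase reporter under an NF-kB response element. They were plated overnight, then exposed to compounds for 5 h at 37 C. Read-out is LiveBLAzer FRET after 1.5 hr at room temperature (405 nm excitation; 460/530 nm emission).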

Test [4] in a line: qHTS assay to identify small molecule agonists of the NFkB signaling pathway - cell viability counter screen (AID 1159515; calls by dose curve; note: series mostly up to about 61 µM; nearly all actives have a fitted effect of over 55% in size). The essentials: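 Viability in NFkB-bla ME-180 cells was measured by CellTiter-Glo luminescence, 30 min room temperature, in wells already treated 5 hr with compounds and read for reporter FRET.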
Test [5] can be described thus: qHTS assay to identify small molecule agonists of the endoplasmic reticulum stress response signaling pathway (AID 1159516; active = well fitted activation curve with a large enough effect in the signal ratio in the repeat runs, not every such curve was filed as active; the % refers to the signal ratio). In outline: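 ER stress element reporter (bla) in HeLa. 1,500 cells/well, overnight attachment; 5 hr compound; 2 hr RT substrate; dual-emission fluorescence.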
A short description of test [6]: qHTS assay to identify small molecule agonists of the endoplasmic reticulum stress response signaling pathway - cell viability counter screen (AID 1159517; calls by dose curve;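 note: HeLa cells carrying an ER stress response element beta-lactamase reporter; series mostly up to about 61 µM; nearly all actives have a fitted effect of over 50% in size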). In outline:
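HeLa cells carrying an ESRE-driven beta-lactamase reporter receive compound for 5 hr at 37 C. Cell viability is then gauged with CellTiter-Glo by luminescence, 30 min at room temperature.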

A short description of test [7]: qHTS assay to identify small molecule antagonists of the retinoid-related orphan receptor gamma (ROR-gamma) signaling pathway - cell viability counter screen (AID 1159520). Note: nearly all actives have a fitted effect of over 50% in size. In outline:
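Cytotoxicity was read from cellular ATP (CellTiter-Glo luminescence) after 16 hr at 37 C with 1 uM doxycycline induction. The inducer was added 2 hr after compound transfer to Tet-on ROR gamma CHO cells.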

The target of test [8] is Nuclear receptor ROR-gamma (Homo sapiens) (UniProt P51449). The experiment in a line: qHTS assay to identify small molecule antagonists of the retinoid-related orphan receptor gamma (ROR-gamma) signaling pathway (AID 1159521). In outline: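 Tet-on RORγ CHO cells carrying a ROR response element–luciferase reporter were pretreated with compounds for 2 h, then induced with 1 uM (final) doxycycline hyclate for 16 h at 37 C. Antagonism was read as decreased ONE-Glo luminescence.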

Test [9] in a line: qHTS assay to identify small molecule agonists of the AP-1 signaling pathway - cell viability counter screen (AID 1159525; calls by dose curve; note: nearly all actives have a fitted effect of over 55% in size; note: potency is the fitted concentration of half-maximal effect). In outline:
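Luminescent ATP readout (Cell Titer Glo, 30 min RT), normalised to DMSO and tetra n-octyl ammonium bromide controls. Cells were ME-180 AP-1-bla in 0.5% dialyzed FBS Opti-MEM, with a 5 h, 37 °C compound exposure.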

A short description of test [10]: qHTS assay to identify small molecule agonists of the AP-1 signaling pathway (AID 1159526; calls by dose curve).
Test [11] concerns the target Retinoic acid receptor RXR-alpha (Homo sapiens) (UniProt P19793). The test is described as follows: qHTS assay to identify small molecule agonists of the RXR signaling pathway (AID 1159527; calls by dose curve; note: nearly all actives have a fitted effect of over 35% in size). The essentials:
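GeneBLAzer RXR-alpha-UAS-bla HEK 293T cells in medium with 2% charcoal-stripped FBS, pre-incubated 5 hr at 37 C, then exposed to compounds 16 hr. Beta-lactamase reporter read by FRET substrate, 2 hr room temperature, 460/530 nm emission.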

Test [12] in a line: qHTS assay to identify small molecule antagonists of the retinoid acid receptor (RAR) signaling pathway - cell viability counter screen (AID 1159551). Note: nearly all actives have a fitted effect of over 35% in size. In outline: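 Following overnight attachment, C3RL4 reporter cells received DMSO-dissolved compounds and then retinol (1 uM final). Six hours later at 37 C, ATP content was measured by CellTiter-Glo luminescence.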
A short description of test [13]: qHTS assay to identify small molecule antagonists of the retinoic acid receptor (RAR) signaling pathway (AID 1159552; note: nearly all actives have a fitted effect of over 50% in size). In outline:
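RARE-luc C3RL4 cells; cpds + 1 uM (final) retinol, 6 hr, 37 C/5% CO2; luciferase reagent, 30 min RT, luminescence readout. Inhibitors of retinol-driven signal scored.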

The nature of test [14]: qHTS assay to identify small molecule agonists of the retinoic acid receptor (RAR) signaling pathway (AID 1159553). Note: potency is the fitted concentration of half-maximal effect. In outline: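 Cell line C3RL4, RARE luciferase reporter. Treatment: compounds in DMSO, 6 hr, 37 C, 5% CO2, after overnight plating. Detection: luminescence, 30 min RT after reagent.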
Test [15] in a line: qHTS assay to identify small molecule antagonists of the estrogen related receptor (ERR) signaling pathway - cell viability counter screen (AID 1224818).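 Note: series mostly up to about 46 µM; viability measured after 17.5 h of compound exposure.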 The essentials:
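Here, ERR cells are plated at 2,000 cells per well, allowed 6 h to attach, and treated with compounds in DMSO for 17.5 h at 37 C. CellTiter-Fluor is then added and fluorescence read after 30 min.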

A short description of test [16]: qHTS assay to identify small molecule antagonists of the estrogen related receptor signaling pathway with the pleiotropic PPARgamma coactivator (PGC) cell viability counter screen (AID 1224822;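 note: series mostly up to about 46 µM; viability read after 17.5 h compound exposure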). In outline:
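qHTS format, DMSO compound stocks pin-transferred onto PGC/ERR cells 6 h after plating; 17.5 h exposure at 37 C, then CellTiter-Fluor fluorescence.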

Test [17] can be described thus: qHTS assay to identify small molecule agonists of the RXR signaling pathway - cell viability counter screen (AID 1159529). Note: nearly all actives have a fitted effect of over 50% in size. Note: potency is the fitted concentration of half-maximal effect. The essentials:
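RXR-alpha-UAS-bla HEK 293T cells in medium with 2% charcoal-stripped FBS were preincubated 5 hr, then exposed to compounds for 16 hr at 37 C. Viability was read as CellTiter-Glo luminescence after 30 min at room temperature.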

The nature of test [18]: qHTS assay to identify small molecule antagonists of the estrogen related receptor (ERR) signaling pathway (AID 1224819). The essentials:
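LOPAC library screened for antagonism as reduced One-Glo luminescence in ERR reporter cells (2,000/well). Compounds were added after 6 h pre-incubation and left 18 h at 37C; reading followed a 30 min room-temperature reagent step.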

Test [19] is described as follows: qHTS assay to identify small molecule agonists of the estrogen related receptor (ERR) signaling pathway (AID 1224820). In outline:
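ERR reporter cell line (from NTP), 2,000 cells/well, incubated 6 h before compound addition, then 18 h at 37 C. Luminescence measured 30 min after One-Glo reagent at room temperature.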

The test system of test [20] is estrogen-related receptor alpha (ERRalpha) with PGC-1alpha coactivator, human. The experiment in a line: qHTS assay to identify small molecule antagonists of the estrogen related receptor signaling pathway with the pleiotropic PPARgamma coactivator (PGC) (AID 1224821; calls by dose curve). In outline: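 PGC/ERR reporter cell line, plated 6 h before compound addition, then exposed 18 h at 37 °C. Luciferase activity read by luminescence 30 min after One-Glo addition; decrease indicates antagonism.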

Records with an inconclusive call do not appear. Some compounds were tested as several samples or in several runs, with calls that do not always agree. Active and inactive are the calls of the source. Unless noted, calls come from the whole dose curve; as a rule, active = well fitted curve in the direction sought with a large enough effect in the repeat runs; inconclusive = weak or mixed curves; inactive = no such curve, though single readings can be large; an effect the other way counts as inactive or inconclusive.

Chain of Retinoic acid receptor RXR-alpha (Homo sapiens) (P19793 whole entry, looked up): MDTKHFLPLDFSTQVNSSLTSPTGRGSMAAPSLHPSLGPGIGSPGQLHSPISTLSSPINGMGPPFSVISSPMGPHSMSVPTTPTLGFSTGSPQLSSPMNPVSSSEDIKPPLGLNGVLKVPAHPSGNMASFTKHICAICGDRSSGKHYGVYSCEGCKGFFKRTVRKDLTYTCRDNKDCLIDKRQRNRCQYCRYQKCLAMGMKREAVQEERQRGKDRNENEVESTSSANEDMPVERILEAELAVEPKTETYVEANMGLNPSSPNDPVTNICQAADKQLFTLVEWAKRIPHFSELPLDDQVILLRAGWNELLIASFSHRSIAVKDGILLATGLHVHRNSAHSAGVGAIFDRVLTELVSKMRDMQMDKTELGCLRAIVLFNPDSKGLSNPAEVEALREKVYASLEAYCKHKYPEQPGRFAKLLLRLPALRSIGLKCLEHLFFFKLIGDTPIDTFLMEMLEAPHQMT

In the case of `O=c1[nH]c(=O)n([C@H]2C[C@H](O)[C@@H](CO)O2)cc1I`, the Potency result in [1], in test [2], in test [8], in [9], in test [11] and in test [13] was “inactive” each time. Besides, in [14], the Potency result was “inactive”. Further, the compound was classed as inactive in [3], in test [4], in [5], in [6], in test [7] and in test [10]. For the same compound, the compound was called inactive in test [12].

Regarding `N#Cc1ccc(C2CCCc3cncn32)cc1` (centres undefined), the Potency result in test [1], in test [8], in test [9], in test [13] and in test [14] was “inactive” in each case. Also, the compound was classed as inactive in [3], in test [4], in test [5], in test [6], in test [7] and in [10]. In addition, the compound was called inactive in test [12].

Consider `COC(=O)CCSCCC(=O)OC`, for which the Potency entry in test [1], in test [8], in [9], in test [11], in [13] and in test [14] was “inactive” each time. Further, the compound was called inactive in [3], in test [4], in test [5], in test [6], in test [7] and in [10]. For the same compound, the call in test [12] was inactive.

Regarding `CCOC(=O)c1cccc(N)c1`, the Potency entry in [1], in test [2], in [8], in test [9], in [11] and in [13] was “inactive” each time. The outcome in test [3], in test [4], in test [5], in [6], in test [7] and in [10] was inactive. Further, in test [12], the result was inactive.

For `O=C1NC(=O)[C@@]2(CCOc3ccc(F)cc32)N1`, the Potency entry in [1], in test [2], in [8], in test [9], in test [11] and in test [13] was “inactive” in each case. For the same compound, the Potency result in test [14] is “inactive”. In addition, the call in [3], in test [4], in test [5], in [6], in [7] and in test [10] was inactive. The compound was classed as inactive in test [12], in test [15] and in test [16].

As for `Cc1c(O)cccc1O`, the Potency result in [1], in test [9], in test [11], in test [17], in [13] and in test [14] was “inactive” in each case. For the same compound, the compound was called inactive in test [3], in [4], in [5], in [6], in [7] and in [10]. Besides, in test [12], the call was inactive.

`c1ccc([C@H]2CN3CCSC3=N2)cc1`: the Potency entry in test [1], in [2], in test [9], in test [11], in test [17] and in test [13] was “inactive” in each case. For the same compound, the Potency entry in test [14] is “inactive”. In addition, the outcome in test [3], in test [4], in test [5], in [6], in test [7] and in test [10] was inactive. Further, the result in test [12], in test [15] and in test [16] was inactive.

On to `COC(=O)C1=C(C)NC(C)=C(C(=O)OC)C1c1ccccc1[N+](=O)[O-]`, for which the Potency is 39 µM (active) and inactive in test [1]; 49 µM (active) and inactive in test [9]; 27.6 µM (active) and inactive in [17]; 24.4 µM (active) and inactive in [14]. In addition, the Potency entry in [2], in [11] and in test [13] was “inactive” in each case. For the same compound, the compound was classed as inactive in test [3], in [4], in test [5], in [6], in test [7] and in [10]. For the same compound, the compound was classed as inactive in test [12], in test [15], in test [18], in [19], in [20] and in [16].

`C/C=C(\C)C#N`: the Potency result in test [1], in [2], in test [8], in [9], in test [11] and in test [13] was “inactive” throughout. Also, the Potency entry in test [14] was “inactive”. For the same compound, the outcome in test [3], in test [4], in [5], in test [6], in test [7] and in [10] was inactive. In test [12], the compound was called inactive.

In the case of `C[C@H]1C[C@@H](O)CC(C)(C)C1`, the Potency result in [1], in test [2], in test [9], in test [11], in [17] and in test [13] was “inactive” each time. Moreover, in test [14], the Potency result is “inactive”. The compound was called inactive in [3], in test [4], in test [5], in test [6], in test [7] and in test [10]. In addition, the call in [12] was inactive.
